Data reported in PubChem BioAssay (NCATS).
Records with an inconclusive call do not appear. The source made the active and inactive calls. Unless noted, calls follow the shape of the dose curve; as a rule, active = well fitted curve in the direction sought with a large enough effect; inconclusive = small, poorly fitted or top-dose-only effect, or another doubt; inactive = no such curve, though single readings can be large; an effect the other way counts as inactive or inconclusive.

Key:
[1] = NS1 protein of Zika virus - qHTS assay to identify small molecule inhibitors in human HEK 293 cells (AID 1347053); conditions: HEK293 ZIKV MR766 infection, NS1 TR-FRET, 24 h; series mostly up to 46.1 µM;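 also: plate controls were infected untreated cells for no effect and uninfected cells for full effect; nearly all actives have a fitted effect of over 55% in size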
Summary of the method: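 Read-out is a two-antibody TR-FRET for ZIKV NS1, normalized between uninfected cells and infected cells. Compound added 1 h before MR766 infection at MOI 0.5; human HEK 293 cells incubated 24 h, 37 C.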

[2] = target: T1, Tyrosine-protein phosphatase non-receptor type substrate 1 (Homo sapiens) + Leukocyte surface antigen CD47 (Homo sapiens) (UniProt P78324+Q08722); test: CD47-SIRPalpha protein protein interaction - LANCE assay qHTS validation (AID 1347057; active = well fitted curve in the direction sought with a large enough effect in the signal ratio, with a control signal flat, not every such curve was filed as active; the % refers to the signal ratio; also: 0% is about no effect); conditions: Recombinant CD47-His / biotin-SIRPalpha, TR-FRET ratio; series mostly up to 38.3 µM
Summary of the method: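 Inhibition of soluble CD47/SIRPalpha ectodomain association by titrated compounds, measured as 665/615 nm time-resolved FRET ratio after sequential 30 min room-temperature incubations.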

[3] = target: T1, Tyrosine-protein phosphatase non-receptor type substrate 1 (Homo sapiens) + Leukocyte surface antigen CD47 (Homo sapiens); test: CD47-SIRPalpha protein protein interaction - Alpha assay qHTS validation (AID 1347059); conditions: AlphaScreen CD47-His/biotin-SIRPalpha binding, LOPAC; series mostly up to 38.3 µM;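 also: bead proximity luminescence from CD47 binding SIRPalpha after compound preincubation with SIRPalpha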; also: potency is read from the fitted curve at half-maximal effect
Summary of the method: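 AlphaScreen signal between CD47-His (12.5 nM) and biotin-SIRPalpha (25 nM) soluble extracellular domains, bead-captured via Ni-NTA and streptavidin. Compounds, in 7-point titrations, met SIRPalpha 30 min before CD47; PBS pH 7.4 with 0.05% IGEPAL.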

[4] = target: Parathyroid hormone/parathyroid hormone-related peptide receptor (Homo sapiens) (UniProt Q03431); test: qHTS for PTHR1 Agonists: Optimization Screen against the NCGC LOPAC library (AID 1347079); conditions: HEK293 GP2 PTHR1 GloSensor cAMP luminescence, 1 h; series mostly up to 57.1 µM;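 also: GloSensor cAMP luminescence in HEK-293 GP2 cells expressing human PTHR1 with IBMX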; also: potency is read from the fitted curve at half-maximal effect
Summary of the method: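 HEK-293 GP2 cells, PTHR1 + GloSensor cAMP; 3000 cells/well, o/n. Luciferin + IBMX 0.5mM each (stock), 1 hr 37C. Cpd titration, 1 hr 37C. Lum after 15 min RT. Ctrl M-PTH(1-15) top 10uM.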

[5] = tested on: Zika virus NS2B-NS3 protease (unlinked); test: Optimization of GU AMC qHTS for Zika virus inhibitors: Unlinked NS2B-NS3 protease assay (AID 1347151); conditions: recombinant ZIKV NS2B-NS3 protease, fluorogenic AMC substrate; series mostly up to 52.5 µM; also: nearly all actives have a fitted effect of over 80% in size; also: potency is read from the fitted curve at half-maximal effect
Summary of the method: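 Fluorescence read-out (340 nm ex / 450 nm em) of AMC peptide cleavage, taken immediately and after 15 min at room temperature (~20% conversion). Enzyme was the unlinked NS2B–NS3 complex at 25 nM in Tris pH 8.0 buffer.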

[6] = target: N-terminal Xaa-Pro-Lys N-methyltransferase 1 (Homo sapiens) (UniProt Q9BV86); test: qHTS Assay for Inhibitors of N-terminal methyltransferase 1 (NTMT1): LOPAC validation of the NTMT1 SAHH-coupled ThioGlo3 Assay (AID 1347143); conditions: recombinant NTMT1, SAHH-coupled ThioGlo3 fluorescence; series mostly up to 114 µM;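 also: SAH from peptide methylation measured as thiol fluorescence via SAHH coupling and ThioGlo3; nearly all actives have a fitted effect of over 70% in size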; also: potency is read from the fitted curve at half-maximal effect
Summary of the method: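 NTMT1 125nM + cpds (various conc.), 1 min RT; add SAM 100uM/SAHH 10uM/ThioGlo3 15uM (addition mix). SAHH-coupled thiol detection, Ex340/Em450, t0 and 30 min RT; signal normalized to background. LOPAC 1280-cpd pilot.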

[7] = target: Lysine-specific demethylase 5B (Homo sapiens) (UniProt Q9UGL1); test: Optimization screen for KDM5B Histone Demethylases FDH coupled qHTS against the LOPAC library (AID 1347166); conditions: KDM5B demethylation, FDH-coupled NADH fluorescence (FDH is formaldehyde dehydrogenase); at 57.5 µM (top of the series); also: 0% is about no effect
Summary of the method: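 KDM5BDeltaAP (200nM final) in 50mM HEPES pH 7.5, 0.01% Tween-20 was preincubated with compound for 10 min at room temperature. A substrate mix of 12.5uM H3K4Me3, 25uM a-ketoglutarate, ascorbate, Fe2+, NAD+ and formaldehyde dehydrogenase was then added. NADH fluorescence (340/450 nm) was read initially and after 30 min.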

[8] = tested on: Zika virus NS2B-NS3 protease; test: Primary screen GU AMC qHTS for Zika virus inhibitors (AID 1347154); conditions: Zika NS2B-NS3 unlinked protease, AMC fluorogenic substrate; series mostly up to 54.1 µM;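 also: 0% = no-inhibitor control and -100% = no-enzyme control; nearly all actives have a fitted effect of over 70% in size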
Summary of the method: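 Fluorogenic AMC-substrate cleavage by noncovalent NS2B-NS3 protease complex (25 nM, pH 8.0 Tris buffer with Tween 20) followed for 15 minutes at room temperature (~20% conversion). Percent inhibition from ex340/em450 signal change, fitted by 4-parameter Hill equation.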

[9] = tested on: Zika virus NS2B-NS3 protease (linked construct); test: Primary screen NINDS Rhodamine qHTS for Zika virus inhibitors (AID 1347160); conditions: purified NS2B-NS3 protease, Rhodamine110 substrate fluorescence; series mostly up to 227 µM; also: % is scaled to controls: 0 for no effect and ±100 for the full control effect; nearly all actives have a fitted effect of over 55% in size
Summary of the method: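 Rhodamine110-peptide cleavage (1.5 µM substrate) by 25 nM linked NS2B-NS3 enzyme at pH 8.0 (Tris, Tween 20), after 15 min RT preincubation with compounds; 15-min fluorescence change normalized to controls and Hill-fitted.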

[10] = target: T1, Tyrosine-protein phosphatase non-receptor type substrate 1 (Homo sapiens) + Leukocyte surface antigen CD47 (Homo sapiens); test: CD47-SIRPalpha protein protein interaction - HTRF assay qHTS validation (AID 1347058; active = well fitted curve in the direction sought with a large enough effect in the signal ratio, not every such curve was filed as active; the % refers to the signal ratio; also: 0% is about no effect); conditions: TR-FRET HTRF CD47-His / biotin-SIRPalpha binding, ratio 665/615; series mostly up to 38.3 µM
Summary of the method: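 Soluble extracellular domains (6His-CD47, Avi-tag-biotinylated SIRPalpha) in PBS pH 7.4 with 0.05% IGEPAL CA-630. Compounds were preincubated 30 min at RT with CD47 and anti-His-Eu, then SIRPalpha and SAV-XL665 were added. TR-FRET 665/615 ratio.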

[11] = target: Furin (Homo sapiens) (UniProt P09958); test: Furin counterscreen qHTS for Zika virus inhibitors (AID 1347149); conditions: furin enzymatic counterscreen, fluorogenic substrate; series mostly up to 57.5 µM;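 also: purified recombinant full-length human furin enzyme at 5 nM; fluorescence gain from furin cutting a BOC-RVRR-AMC peptide substrate over 15 min; top concentration of the series differs between compounds; plate controls were no-inhibitor control for no effect and no-enzyme control for full effect; nearly all actives have a fitted effect of over 70% in size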
Summary of the method: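 Counterscreen measures cleavage of 2 microM BOC-RVRR-AMC, below its ~15 microM Km, by 5 nM full-length human furin at pH 7.0 after a 15-min compound preincubation. Inhibition derives from the 15-min fluorescence increase at 37C.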

[12] = ZIKV-mCherry secondary qHTS for Zika virus inhibitors (AID 1347158); conditions: Vero cells, ZIKV-mCherry infection imaging, 48-72 h; series mostly up to 49.2 µM; also: top concentration of the series differs between compounds
Summary of the method: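 Percent infection is the share of Hoechst-identified Vero nuclei with mCherry signal above 450 RFU (3 SD over negative controls). Cells were infected with recombinant ZIKV-mCherry at MOI 1 after compound addition and imaged 48–72 h later.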

[13] = tested on: Zika virus NS2B-NS3 protease (linked); test: 384 well plate NINDS AMC confirmatory qHTS for Zika virus inhibitors (AID 1347163); conditions: Recombinant NS2B-NS3 protease, Ac-VKTGKR-AMC fluorescence; series mostly up to 100 µM; also: potency is read from the fitted curve at half-maximal effect; nearly all actives have a fitted effect of over 50% in size
Summary of the method: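 Fluorescence at 355/460 nm was read after 25 minutes of cleavage of 30 microM Ac-VKTGKR-AMC at room temperature, in the dark. Before substrate addition, compounds (up to 1 mM final) sat ~15 minutes with 5, 30 or 60 nM linked protease. Signals were normalized to no-enzyme and no-inhibitor wells.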

[14] = tested on: Zika virus NS2B-NS3 protease (linked construct); test: 384 well plate NINDS Rhodamine confirmatory qHTS for Zika virus inhibitors (AID 1347164); conditions: rhodamine-110 peptide substrate fluorescence; series mostly up to 100 µM;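 also: fluorescence from protease cleavage of Ac-LKRR-rhodamine 110 substrate; top concentration of the series differs between compounds; plate controls were no-inhibitor control for no effect and no-enzyme control for full effect; nearly all actives have a fitted effect of over 65% in size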
Summary of the method: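 Fluorescence read at ex 485 nm/em 538 nm, 25 min after adding 10 microM Ac-LKRR-Rd substrate at room temperature in the dark; signal normalized to no-enzyme and no-inhibitor controls. Enzyme final 5, 30 or 60 nM; compounds, ~15 min preincubation.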

[15] = Vero cells viability qHTS for Zika virus inhibitors (AID 1347167); conditions: cytotoxicity counter-screen (Zika); series mostly up to 45.9 µM; also: % is scaled to controls: 0 for no effect and ±100 for the full control effect
Summary of the method: (§1)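 Luminescent ATP readout (CellTiter Glo) after 30 min at 37 degrees C gives viability; cells in DMEM + 4% FBS were treated 24 to 48 hours with compound, following overnight attachment.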

[16] = HepG2 cells viability qHTS for Zika virus inhibitors (AID 1347168); conditions: Zika counter-screen; series mostly up to 45.9 µM; also: % is scaled to controls: 0 for no effect and ±100 for the full control effect
Summary of the method: as §1

Chain of N-terminal Xaa-Pro-Lys N-methyltransferase 1 (Homo sapiens) (Q9BV86 whole entry, looked up): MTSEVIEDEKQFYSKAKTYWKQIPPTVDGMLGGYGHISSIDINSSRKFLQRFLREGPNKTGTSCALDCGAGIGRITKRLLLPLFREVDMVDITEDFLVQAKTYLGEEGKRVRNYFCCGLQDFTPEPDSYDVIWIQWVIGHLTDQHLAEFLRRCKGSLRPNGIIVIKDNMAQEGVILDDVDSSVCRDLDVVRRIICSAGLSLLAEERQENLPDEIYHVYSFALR
Chain of Parathyroid hormone/parathyroid hormone-related peptide receptor (Homo sapiens) (Q03431 whole entry, looked up): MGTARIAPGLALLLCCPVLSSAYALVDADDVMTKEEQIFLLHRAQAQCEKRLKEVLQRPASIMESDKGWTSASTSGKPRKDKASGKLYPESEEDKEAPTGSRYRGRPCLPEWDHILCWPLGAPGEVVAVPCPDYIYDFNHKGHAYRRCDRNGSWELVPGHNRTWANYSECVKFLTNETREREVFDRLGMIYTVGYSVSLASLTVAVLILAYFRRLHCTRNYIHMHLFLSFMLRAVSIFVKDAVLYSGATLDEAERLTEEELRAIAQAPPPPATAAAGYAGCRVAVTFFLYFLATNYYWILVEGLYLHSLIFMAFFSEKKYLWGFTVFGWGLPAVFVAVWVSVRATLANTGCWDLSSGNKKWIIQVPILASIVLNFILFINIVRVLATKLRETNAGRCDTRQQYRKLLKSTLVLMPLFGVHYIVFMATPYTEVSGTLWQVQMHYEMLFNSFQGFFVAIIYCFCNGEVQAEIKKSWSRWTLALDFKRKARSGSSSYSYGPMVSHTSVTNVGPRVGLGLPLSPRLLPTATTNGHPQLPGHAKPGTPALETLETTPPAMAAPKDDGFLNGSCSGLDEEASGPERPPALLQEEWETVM
T1 sequence (P78324 whole entry, looked up, the tested form may be a part): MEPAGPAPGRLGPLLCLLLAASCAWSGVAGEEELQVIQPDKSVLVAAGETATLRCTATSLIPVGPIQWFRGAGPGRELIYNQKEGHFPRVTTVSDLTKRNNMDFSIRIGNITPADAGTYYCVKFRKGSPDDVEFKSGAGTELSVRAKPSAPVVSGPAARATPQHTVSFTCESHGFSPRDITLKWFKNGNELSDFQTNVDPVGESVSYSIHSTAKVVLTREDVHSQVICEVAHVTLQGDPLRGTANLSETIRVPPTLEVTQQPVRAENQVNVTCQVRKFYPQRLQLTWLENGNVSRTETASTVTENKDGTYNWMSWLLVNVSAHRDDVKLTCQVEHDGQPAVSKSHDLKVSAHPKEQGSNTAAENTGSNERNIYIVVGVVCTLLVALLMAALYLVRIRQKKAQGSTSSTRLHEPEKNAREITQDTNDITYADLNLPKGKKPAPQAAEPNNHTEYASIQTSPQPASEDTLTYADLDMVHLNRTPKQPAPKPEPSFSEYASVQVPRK
T1 sequence (Q08722 whole entry, looked up, the tested form may be a part): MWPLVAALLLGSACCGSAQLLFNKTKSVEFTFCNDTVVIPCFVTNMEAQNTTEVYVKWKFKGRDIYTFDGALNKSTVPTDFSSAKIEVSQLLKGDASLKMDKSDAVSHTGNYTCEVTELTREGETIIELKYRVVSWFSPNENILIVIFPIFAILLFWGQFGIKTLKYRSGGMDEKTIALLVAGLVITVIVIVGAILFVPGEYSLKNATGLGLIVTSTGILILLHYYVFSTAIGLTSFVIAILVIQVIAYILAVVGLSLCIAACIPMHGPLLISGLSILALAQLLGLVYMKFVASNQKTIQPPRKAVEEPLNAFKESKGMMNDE
Chain of Lysine-specific demethylase 5B (Homo sapiens) (Q9UGL1 whole entry, looked up): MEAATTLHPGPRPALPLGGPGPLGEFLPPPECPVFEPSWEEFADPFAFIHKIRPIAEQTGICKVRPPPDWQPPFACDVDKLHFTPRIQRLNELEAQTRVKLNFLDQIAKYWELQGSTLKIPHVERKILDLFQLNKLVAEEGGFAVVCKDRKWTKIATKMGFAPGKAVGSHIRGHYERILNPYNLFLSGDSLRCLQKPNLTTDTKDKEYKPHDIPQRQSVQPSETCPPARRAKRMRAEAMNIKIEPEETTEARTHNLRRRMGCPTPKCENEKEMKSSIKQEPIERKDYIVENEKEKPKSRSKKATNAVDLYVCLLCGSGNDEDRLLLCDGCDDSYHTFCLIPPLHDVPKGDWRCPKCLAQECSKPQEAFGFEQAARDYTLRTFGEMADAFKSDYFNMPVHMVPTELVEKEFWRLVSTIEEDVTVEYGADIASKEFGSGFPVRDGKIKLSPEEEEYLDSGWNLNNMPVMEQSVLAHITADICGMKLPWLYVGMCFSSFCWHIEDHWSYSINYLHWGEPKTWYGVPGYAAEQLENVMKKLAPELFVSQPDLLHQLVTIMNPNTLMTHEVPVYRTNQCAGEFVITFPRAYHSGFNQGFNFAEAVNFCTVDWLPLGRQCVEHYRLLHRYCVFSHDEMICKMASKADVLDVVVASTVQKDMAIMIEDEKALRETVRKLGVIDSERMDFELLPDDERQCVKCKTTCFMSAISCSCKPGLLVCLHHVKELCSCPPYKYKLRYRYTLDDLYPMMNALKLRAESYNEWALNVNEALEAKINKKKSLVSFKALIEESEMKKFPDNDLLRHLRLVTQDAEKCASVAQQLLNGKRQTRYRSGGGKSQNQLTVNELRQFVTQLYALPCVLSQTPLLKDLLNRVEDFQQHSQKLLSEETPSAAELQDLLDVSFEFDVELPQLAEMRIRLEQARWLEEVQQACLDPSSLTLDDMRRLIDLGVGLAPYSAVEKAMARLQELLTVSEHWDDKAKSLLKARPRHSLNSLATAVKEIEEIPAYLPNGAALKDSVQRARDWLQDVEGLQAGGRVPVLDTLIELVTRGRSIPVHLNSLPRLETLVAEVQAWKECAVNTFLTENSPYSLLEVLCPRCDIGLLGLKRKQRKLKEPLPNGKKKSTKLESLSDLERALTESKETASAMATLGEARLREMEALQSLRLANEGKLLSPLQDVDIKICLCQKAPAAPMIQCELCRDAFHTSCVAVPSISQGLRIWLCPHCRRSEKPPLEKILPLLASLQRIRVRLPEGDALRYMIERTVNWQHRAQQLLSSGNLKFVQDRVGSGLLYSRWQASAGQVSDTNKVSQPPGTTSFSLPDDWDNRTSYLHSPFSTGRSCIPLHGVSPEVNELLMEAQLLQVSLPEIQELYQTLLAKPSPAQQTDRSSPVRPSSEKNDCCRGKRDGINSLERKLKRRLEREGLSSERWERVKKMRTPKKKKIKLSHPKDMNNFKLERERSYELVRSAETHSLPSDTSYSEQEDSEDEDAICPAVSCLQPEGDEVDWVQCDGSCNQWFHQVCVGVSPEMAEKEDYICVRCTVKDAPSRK
Chain of Furin (Homo sapiens) (P09958 whole entry, looked up): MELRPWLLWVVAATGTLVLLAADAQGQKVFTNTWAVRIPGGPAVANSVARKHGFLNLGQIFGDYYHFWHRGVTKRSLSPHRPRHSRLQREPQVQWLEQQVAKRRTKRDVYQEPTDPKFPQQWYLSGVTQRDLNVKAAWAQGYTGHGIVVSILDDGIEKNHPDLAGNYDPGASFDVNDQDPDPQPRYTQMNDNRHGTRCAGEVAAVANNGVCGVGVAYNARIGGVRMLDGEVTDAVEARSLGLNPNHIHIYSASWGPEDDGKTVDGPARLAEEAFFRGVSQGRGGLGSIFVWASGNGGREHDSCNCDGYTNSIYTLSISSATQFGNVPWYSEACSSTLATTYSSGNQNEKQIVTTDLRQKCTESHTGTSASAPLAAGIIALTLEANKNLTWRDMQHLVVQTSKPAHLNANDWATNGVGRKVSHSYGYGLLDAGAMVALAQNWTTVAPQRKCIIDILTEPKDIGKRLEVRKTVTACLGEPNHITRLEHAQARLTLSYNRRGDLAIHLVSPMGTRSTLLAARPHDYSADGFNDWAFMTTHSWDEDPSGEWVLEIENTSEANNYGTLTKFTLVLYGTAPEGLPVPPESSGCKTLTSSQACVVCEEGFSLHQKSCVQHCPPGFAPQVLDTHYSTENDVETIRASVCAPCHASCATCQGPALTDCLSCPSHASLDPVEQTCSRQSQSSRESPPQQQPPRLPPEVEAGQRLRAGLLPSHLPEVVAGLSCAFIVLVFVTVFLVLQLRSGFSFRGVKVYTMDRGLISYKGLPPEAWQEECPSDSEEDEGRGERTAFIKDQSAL

O=c1[nH]ccc2c(O)cccc12
inactive: Potency [1] | Potency [2] | Potency [3] | Potency [4]
active: Potency [5] 29.9 µM

c1ccc(C2CN3CCSC3=N2)cc1 (stereo not drawn)
inactive: Potency [1] | Potency [2] | Potency [3] | Potency [6] | Potency [5] | activity, negative = inhibition [7] -3.45%

COc1ccccc1N1CCN(CCCCNC(=O)c2ccc3ccccc3c2)CC1
inactive: Potency [1] | Potency [2] | Potency [3] | Potency [4] | Potency [5] | activity, negative = inhibition [7] -7.43%

c1ccc2nc(C3=NCCN3)ccc2c1
inactive: Potency [1] | Potency [2] | Potency [3] | Potency [6] | Potency [8]
active: Potency [4] 26.7 µM

CN1Cc2sccc2C(c2ccc(O)c(O)c2)C1 (stereo not drawn)
active: Potency [6] 39.8 µM
inactive: Potency [1] | Potency [2] | Potency [3] | Potency [5]

NC[C@@H]1O[C@H](c2ccccc2)Cc2c1ccc(O)c2O
inactive: Potency [1] | Potency [2] | Potency [3] | Potency [4] | Potency [5] | Potency [8]

CNCCc1cnc(CCC(c2ccccc2)c2ccccc2)[nH]1
inactive: Potency [1] | Potency [2] | Potency [3] | Potency [4] | Potency [5] | activity, negative = inhibition [7] -15.1%

CC(=O)NCCc1c[nH]c2ccc(O)cc12
inactive: Potency [1] | Potency [2] | Potency [3] | Potency [4] | Potency [5] | Potency [8] | outcome [9] | activity, negative = inhibition [7] -23.2%

CC(C)(C)c1ccc(/C=C/C(=O)Nc2ccc3c(c2)OCCO3)cc1
inactive: Potency [1] | Potency [2] | Potency [3] | Potency [5] | activity, negative = inhibition [7] -12.1%

O=C(N[C@@H](Cc1ccccc1)C(=O)CCl)OCc1ccccc1
inactive: Potency [2] | outcome [10] | Potency [3] | Potency [4] | Potency [5]

CC(=O)/C(C)=N/O
inactive: Potency [1] | outcome [10] | Potency [4] | Potency [6] | Potency [5] | activity, negative = inhibition [7] -0.876%

O=[N+]([O-])c1cccc2c(Br)[nH]nc12
inactive: Potency [1] | Potency [2] | Potency [3] | Potency [5] | Potency [8] | activity, negative = inhibition [7] -1.9%

CC[n+]1c(/C=C/C=C2/N(C)c3ccccc3C2(C)C)sc2ccccc21
inactive: Potency [4] | activity, negative = inhibition [7] -25%
active: Potency [3] 7.36 µM | Potency [6] 35.5 µM

C=C1C(=O)O[C@@H]2[C@H]3O[C@]3(C)CCC=C(C)CC[C@@H]12
inactive: Potency [2] | outcome [10] | Potency [3] | Potency [4] | Potency [6] | Potency [5] | Potency [8] | activity, negative = inhibition [7] -8.83%

CCC1(O)CC2CN(CCc3c([nH]c4ccccc34)[C@@](C(=O)OC)(c3cc4c(cc3OC)N(C)C3[C@]45CCN4CC=C[C@@](CC)([C@@H](OC(C)=O)[C@]3(O)C(=O)OC)[C@H]45)C2)C1 (stereo partly drawn)
inactive: Potency [4] | activity, negative = inhibition [7] -13.4%

CC(O)C(O)[C@H]1CNc2nc(N)[nH]c(=O)c2N1 (stereo partly drawn)
active: Potency [6] 28.2 µM | Potency [5] 26.7 µM
inactive: Potency [1] | Potency [4]

O=C1NC(=O)c2cc(Nc3ccccc3)c(Nc3ccccc3)cc21
active: Potency [13] 12.6 µM
inactive: Potency [1] | Potency [3] | Potency [4] | Potency [11] | Potency [12] | Potency [14] | activity, negative = inhibition [7] -17.6% | Potency [15] | outcome [16]
